HDAC3 inhib: blocks human histone deacetylase 3; 0.15% of 320,000 active; inhibition, % at 8.3 µM; O15379; recombinant HDAC3, fluorogenic peptide/trypsin coupled, fluorescence; in the data active = inhibition above about 26%, passing the limit was not always enough; inconclusive = no clear call, values can overlap the other calls
NPR1 activator: GC-A (human) enzyme activation; 0.14% of 370,000 active; AID 1671463; HEK293 GC-A cells, cGMP TR-FRET, EC30 ANP; 0% at EC30 ANP, 100% saturating ANP; P16066; activation, % at 10 µM; in the data active = activation above about 40%
GC-B act: GC-B (human) receptor activation. P20594. HEK293-GC-B cells, CNP EC30, cGMP TR-FRET; 0% at EC30 CNP, 100% saturating CNP. activation, % at 10 µM. 0.11% of 370,000 active;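 active = activation at 10 µM reaching about 35% in either raw or pattern-adjusted values, limit read from the data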
Target sequence (P20594 whole entry, looked up): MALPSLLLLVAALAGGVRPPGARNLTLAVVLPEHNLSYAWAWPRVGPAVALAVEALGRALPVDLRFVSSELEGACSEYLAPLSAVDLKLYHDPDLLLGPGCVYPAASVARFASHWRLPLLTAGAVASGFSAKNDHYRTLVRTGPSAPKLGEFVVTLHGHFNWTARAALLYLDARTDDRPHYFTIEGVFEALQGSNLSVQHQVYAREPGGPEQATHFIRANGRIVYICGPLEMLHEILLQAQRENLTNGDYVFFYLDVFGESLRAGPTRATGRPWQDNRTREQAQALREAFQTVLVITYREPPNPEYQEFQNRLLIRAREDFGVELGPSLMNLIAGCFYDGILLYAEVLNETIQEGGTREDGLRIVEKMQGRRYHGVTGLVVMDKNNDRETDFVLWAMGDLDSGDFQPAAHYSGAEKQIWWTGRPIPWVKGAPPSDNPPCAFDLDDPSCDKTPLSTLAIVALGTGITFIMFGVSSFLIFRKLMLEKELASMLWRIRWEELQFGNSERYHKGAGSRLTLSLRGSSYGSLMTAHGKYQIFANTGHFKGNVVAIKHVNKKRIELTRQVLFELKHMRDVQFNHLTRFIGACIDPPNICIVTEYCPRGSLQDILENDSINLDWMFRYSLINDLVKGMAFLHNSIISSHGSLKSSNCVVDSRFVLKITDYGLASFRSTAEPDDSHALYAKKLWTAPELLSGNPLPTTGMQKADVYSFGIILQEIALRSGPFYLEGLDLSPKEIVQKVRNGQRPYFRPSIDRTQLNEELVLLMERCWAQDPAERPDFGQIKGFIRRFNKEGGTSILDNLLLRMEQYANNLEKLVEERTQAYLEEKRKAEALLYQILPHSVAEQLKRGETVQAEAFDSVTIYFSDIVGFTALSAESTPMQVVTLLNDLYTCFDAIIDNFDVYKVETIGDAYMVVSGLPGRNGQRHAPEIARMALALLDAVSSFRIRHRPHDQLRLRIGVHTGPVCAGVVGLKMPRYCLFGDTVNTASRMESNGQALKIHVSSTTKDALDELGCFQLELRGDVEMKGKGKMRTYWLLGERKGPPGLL
ALR inh: inhibitors of human sulfhydryl oxidase ALR. P55789. purified ALR, DTT oxidation, H2O2 HRP-luminol luminescence. inhibition, % (concentration not given with the values). 3.8% of 290,000 active;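 active = mean replicate inhibition above about 79%, with every replicate also reaching it, limit read from the data; inconclusive = only one of the two criteria met; inactive = mean below limit and not every replicate reaching it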
Numbers stand for hits; 0 = inactive; ? = inconclusive; - = no result given. This excerpt belongs to a sample that is enriched for hits.

SMILES	HDAC3 inhib	NPR1 activator	GC-B act	ALR inh
Cc1ccc(/C=C2/C(=O)NC(=O)N(CCc3ccc(F)cc3)C2=O)s1	0	0	0	0
C/C(=N\Nc1ccccc1)c1c(O)n(Cc2ccccc2)c(=O)[nH]c1=O	0	0	0	98
CC1(O)CCN2C(=O)CCc3cccc1c32 (stereo not drawn)	0	0	0	97
COc1cc(C(=O)OC2C[C@H]3CC[C@@H](C2)N3)ccc1O (stereo partly drawn)	0	0	0	84
COC(=O)C1=C(c2cccc(OC)c2OC)C[C@@H]2CC[C@H]1N2C(=O)NC(C)C	0	0	0	0
CC1CC2(C)C(=CC1=O)CCC1C3CCC(C)(O)C3(C)CC3OC312 (stereo not drawn)	-	0	0	-
O=c1[nH]c(O)c(/C=C2/C=CC(c3cc(Cl)ccc3Cl)=N2)c(=O)[nH]1	0	0	0	0
CC(Cc1ccccc1Sc1ccc(O)cc1)N(C)C (stereo not drawn)	0	-	-	99
O=C1NC(=O)C2(Cc3ccccc3N3CCCC32)C(=O)N1 (stereo not drawn)	0	0	0	99
Cc1ccc(/C=C2\C(=O)NC(=O)N(Cc3ccccc3Cl)C2=O)o1	0	0	0	99
COC(=O)C(O)(c1ccc(NC(=O)Oc2ccccc2)cc1)C(F)(F)F (stereo not drawn)	0	0	0	0
COc1cc(/C=C2\C(=O)NC(=O)N(c3ccccc3)C2=O)c([N+](=O)[O-])cc1OC	-	0	0	-
CN1C(=O)C(=Cc2ccc(Sc3ccccc3)o2)C(=O)N(C)C1=O	-	46	0	0
CN1CCN(c2ccc(NC(=O)Oc3ccccc3)cc2)CC1	0	0	0	80
Cc1ccc(/C=C2\C(=O)NC(=O)N(CCc3ccc(F)cc3)C2=O)s1	0	0	0	96
Cc1cc(/C=C2\C(=O)NC(=O)N(c3cccc(F)c3)C2=O)c(C)n1-c1ccc(C(=O)O)c(Cl)c1	0	0	0	0
CN1CCN(c2ccc(Cl)cc2N)CC1	0	0	0	0
CN1C(=O)C(=Cc2ccc(Sc3ccccc3)o2)C(=O)N(C)C1=S	0	0	0	0
O=P1(Nc2ccc(F)cc2)COc2ccccc2OC1	0	0	0	0
Cc1ccc(N2C(=O)NC(=O)/C(=C/c3ccc(OC(=O)c4cccs4)cc3)C2=O)cc1	56	0	0	0
C/C(=N\Nc1ccccc1)c1c(O)n(-c2ccccc2)c(=O)[nH]c1=O	0	0	0	99
O=C1NC(=S)N(c2ccc(F)cc2)C(=O)/C1=C/c1ccco1	0	-	-	93
O=C1NC(=O)C(=Cc2ccc(-c3ccc(S(=O)(=O)N4CCOCC4)cc3)o2)C(=O)N1	0	0	0	92
CN1CCN(c2ccc(N)cc2Cl)CC1	0	0	0	90
O=C(c1ccccc1)C(CN1CCCC1)c1ccccc1 (stereo not drawn)	0	0	0	97
SMILES	HDAC3 inhib	NPR1 activator	GC-B act	ALR inh
CN1C(=O)c2ccccc2NC(=O)C1Cc1ccccc1 (stereo not drawn)	0	0	0	98
O=C1NC(=O)C(=Cc2ccc(N3CCOCC3)cc2)C(=O)N1	0	0	0	0
Cc1cc(/C=C2\C(=O)NC(=O)N(c3ccc(F)cc3)C2=O)c(C)n1-c1ccc(C(=O)O)cc1	0	0	0	98
CCCC1CCCCC12C(=O)NC(=O)NC2=O (stereo not drawn)	-	0	0	-
Cc1cccc(N2C(=O)NC(=O)/C(=C\C=C\c3ccco3)C2=O)c1	0	0	0	0
Cc1ccc(Cn2nc(C(=O)Nc3ccc(Br)cc3)cc2C)cc1	0	0	0	-
COC1C(O)C(C)OC(OC2CCC3(C)C(CCC4C3C(O)CC3(C)C(C5=CC(=O)OC5)CCC43O)C2)C1O (stereo not drawn)	-	0	0	-
CCOc1cc2c(cc1OCC)-n1cccc1C(c1ccc(OC)cc1)NC2 (stereo not drawn)	0	0	0	0
CC(N)C(=O)NC1C2C(=C(O)CC(O)C2O)C(=O)OC1(C)C(Cl)Cl (stereo not drawn)	-	0	0	-
COc1ccc2c(c1O)-c1c(OC)c(OC)cc3c1[C@H](C2)N(C)CC3	0	0	0	0
Cc1cc(N2CCNCC2)nc2ccccc12	0	0	0	0
CN1CC=C(/C=C/c2ccc(-c3ccccc3)cc2)CC1	0	-	-	0
CCN(CC)c1ccc(C=C2C(=O)NC(=S)NC2=O)cc1	0	0	0	99
CCCN1CCc2cccc3c2[C@H]1Cc1ccc(O)c(O)c1-3	0	-	-	99
Cc1ccc(/C=C2/C(=O)NC(=O)N(CC3CCCO3)C2=O)s1 (stereo not drawn)	0	0	0	97
N#CCCn1cc(C(=O)Nc2ccccc2Cl)c(-c2ccc(F)cc2)n1	0	0	0	0
O=C1NC(=O)C(=Cc2ccc(-c3ccc(Cl)cc3)o2)C(=O)N1	0	-	-	94
CCCC/C(=N\O)c1c[nH]c2ccccc12	0	0	0	89
CN=C(SCc1ccccc1)c1c(O)n(C)c(=O)n(C)c1=O	0	0	0	98

High-throughput results as filed in PubChem.
